The values that follow come from article PMC7862700, “An all-to-all approach to the identification of sequence-specific readers for epigenetic DNA modifications on cytosine”.

Assay in all cases: DAPPL (digital affinity profiling via proximity ligation, sequencing); 10 mM Tris-HCl pH 7.5, 50 mM NaCl, 1 mM DTT, 4% glycerol, room temperature, 30 min; GST-TFs on glutathione beads, 16-mer random dsDNA library, 0.1% formaldehyde crosslink after washing; high values mean tight binding
Holding throughout (settings): protein: recombinant; tags: N-terminal GST; dsDNA, one strand shown

One experiment deals with T1, ELK1 (Homo sapiens, UniProt P19419 1-428).
T1 sequence: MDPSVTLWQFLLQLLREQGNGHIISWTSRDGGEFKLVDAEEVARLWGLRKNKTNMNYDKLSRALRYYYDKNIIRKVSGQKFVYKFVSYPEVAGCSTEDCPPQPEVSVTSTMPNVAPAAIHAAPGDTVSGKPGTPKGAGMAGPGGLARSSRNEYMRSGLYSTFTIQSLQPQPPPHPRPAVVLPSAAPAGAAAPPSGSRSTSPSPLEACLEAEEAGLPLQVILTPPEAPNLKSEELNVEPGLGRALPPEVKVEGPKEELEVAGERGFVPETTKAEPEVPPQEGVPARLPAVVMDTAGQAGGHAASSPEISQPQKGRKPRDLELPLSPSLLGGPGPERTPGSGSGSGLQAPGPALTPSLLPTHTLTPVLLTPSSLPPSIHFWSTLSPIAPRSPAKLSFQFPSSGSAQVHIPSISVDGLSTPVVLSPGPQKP
The method, boiled down:
(§1)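 Binding signal is defined as a hexamer's read frequency for one factor over its frequency for the tag-only sample. To obtain reads, GST-fused human transcription factors were expressed in yeast, captured on glutathione beads, barcoded with DNA and pooled with that sample. Pools met 200 nmole of a 16-mer random double-stranded DNA library in Tris/NaCl/DTT/glycerol buffer for 30 min at room temperature before washing, 0.1% formaldehyde crosslinking, proximity ligation (BsaI/T4 ligase, 1 h, 37 °C), PCR and Illumina NextSeq500 sequencing.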

A further experiment concerns the target ELF1 (Homo sapiens, UniProt P32519 1-619). The essentials:
as §1

A further experiment deals with T2, ELK3 (Homo sapiens, UniProt P41970 1-407).
T2 sequence: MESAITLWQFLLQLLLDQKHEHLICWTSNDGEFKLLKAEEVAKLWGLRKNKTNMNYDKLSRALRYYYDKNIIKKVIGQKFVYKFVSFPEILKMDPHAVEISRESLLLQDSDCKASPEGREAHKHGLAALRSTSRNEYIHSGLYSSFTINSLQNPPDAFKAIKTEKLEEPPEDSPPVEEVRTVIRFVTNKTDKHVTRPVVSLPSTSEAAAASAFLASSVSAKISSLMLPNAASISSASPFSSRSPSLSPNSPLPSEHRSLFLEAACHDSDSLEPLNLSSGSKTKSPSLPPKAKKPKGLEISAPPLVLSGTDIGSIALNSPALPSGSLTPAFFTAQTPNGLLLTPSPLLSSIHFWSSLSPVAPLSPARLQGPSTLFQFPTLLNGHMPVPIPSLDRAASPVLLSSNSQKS
The essentials:
as §1

The target of a further experiment is T3, FEV (Homo sapiens, UniProt Q99581 1-238).
T3 sequence: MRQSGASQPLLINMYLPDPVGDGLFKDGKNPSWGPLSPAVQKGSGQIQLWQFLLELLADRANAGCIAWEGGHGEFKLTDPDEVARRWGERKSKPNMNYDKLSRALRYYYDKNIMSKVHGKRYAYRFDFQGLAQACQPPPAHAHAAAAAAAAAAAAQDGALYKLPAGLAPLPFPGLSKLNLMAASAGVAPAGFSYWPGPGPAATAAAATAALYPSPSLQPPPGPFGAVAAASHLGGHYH
The essentials:
as §1

A further experiment deals with T4, SPIC (Homo sapiens, UniProt Q8N5J4 1-248).
T4 sequence: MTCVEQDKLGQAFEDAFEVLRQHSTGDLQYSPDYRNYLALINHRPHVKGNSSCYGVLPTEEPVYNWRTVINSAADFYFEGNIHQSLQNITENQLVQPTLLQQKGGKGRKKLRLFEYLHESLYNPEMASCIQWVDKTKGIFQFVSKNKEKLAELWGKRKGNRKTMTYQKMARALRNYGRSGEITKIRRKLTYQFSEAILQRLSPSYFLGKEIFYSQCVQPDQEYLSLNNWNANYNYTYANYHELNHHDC
The essentials:
as §1

The next experiment addresses T5, ELF3 (Homo sapiens, UniProt P78545 1-371).
T5 sequence: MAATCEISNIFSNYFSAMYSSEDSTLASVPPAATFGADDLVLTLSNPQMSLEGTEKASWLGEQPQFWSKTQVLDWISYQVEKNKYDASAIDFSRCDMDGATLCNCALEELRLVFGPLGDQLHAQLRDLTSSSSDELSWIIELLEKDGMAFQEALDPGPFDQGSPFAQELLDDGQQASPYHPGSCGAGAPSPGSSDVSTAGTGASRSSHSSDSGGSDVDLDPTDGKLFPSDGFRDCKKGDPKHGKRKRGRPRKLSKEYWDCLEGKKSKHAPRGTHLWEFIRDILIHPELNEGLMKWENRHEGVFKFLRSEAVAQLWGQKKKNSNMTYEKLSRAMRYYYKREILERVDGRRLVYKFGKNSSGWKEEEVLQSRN
The essentials:
as §1

The next experiment deals with T6, ETV3L (Homo sapiens, UniProt Q6ZN32 1-361).
T6 sequence: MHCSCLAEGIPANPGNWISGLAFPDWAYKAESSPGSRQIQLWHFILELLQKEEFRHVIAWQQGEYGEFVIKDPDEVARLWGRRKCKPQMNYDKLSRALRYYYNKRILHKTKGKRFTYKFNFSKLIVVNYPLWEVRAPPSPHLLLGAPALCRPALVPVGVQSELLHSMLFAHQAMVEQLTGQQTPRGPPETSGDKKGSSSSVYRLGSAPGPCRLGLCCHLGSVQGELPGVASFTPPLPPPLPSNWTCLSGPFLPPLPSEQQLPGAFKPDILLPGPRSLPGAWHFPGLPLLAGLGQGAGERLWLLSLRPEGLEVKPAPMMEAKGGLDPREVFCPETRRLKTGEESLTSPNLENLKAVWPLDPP
The method, boiled down: as §1

For the next experiment, the target named is T7, ETV3 (Homo sapiens, UniProt P41162-2 1-143).
T7 sequence: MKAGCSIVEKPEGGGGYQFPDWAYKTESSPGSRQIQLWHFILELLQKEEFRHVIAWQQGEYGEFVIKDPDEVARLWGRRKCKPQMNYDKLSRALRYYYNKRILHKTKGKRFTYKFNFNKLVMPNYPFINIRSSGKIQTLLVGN
The essentials:
as §1

Another experiment addresses ETV6 (Homo sapiens, UniProt P41212 1-452). The essentials:
as §1

The target of the next experiment is T8, ELK4 (Homo sapiens, UniProt P28324-2 1-405).
T8 sequence: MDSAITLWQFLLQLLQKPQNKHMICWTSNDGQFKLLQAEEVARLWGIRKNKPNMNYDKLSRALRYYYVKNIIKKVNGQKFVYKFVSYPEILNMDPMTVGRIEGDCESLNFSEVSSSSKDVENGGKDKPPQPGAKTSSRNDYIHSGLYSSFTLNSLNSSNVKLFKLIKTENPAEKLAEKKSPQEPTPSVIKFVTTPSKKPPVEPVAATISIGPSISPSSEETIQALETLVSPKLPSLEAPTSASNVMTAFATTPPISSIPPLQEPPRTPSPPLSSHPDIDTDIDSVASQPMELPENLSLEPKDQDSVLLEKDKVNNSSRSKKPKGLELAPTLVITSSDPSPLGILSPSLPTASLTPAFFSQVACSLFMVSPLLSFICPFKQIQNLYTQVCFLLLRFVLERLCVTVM
The essentials: as §1

In another experiment the target is T9, ERF (Homo sapiens, UniProt P50548 1-548).
T9 sequence: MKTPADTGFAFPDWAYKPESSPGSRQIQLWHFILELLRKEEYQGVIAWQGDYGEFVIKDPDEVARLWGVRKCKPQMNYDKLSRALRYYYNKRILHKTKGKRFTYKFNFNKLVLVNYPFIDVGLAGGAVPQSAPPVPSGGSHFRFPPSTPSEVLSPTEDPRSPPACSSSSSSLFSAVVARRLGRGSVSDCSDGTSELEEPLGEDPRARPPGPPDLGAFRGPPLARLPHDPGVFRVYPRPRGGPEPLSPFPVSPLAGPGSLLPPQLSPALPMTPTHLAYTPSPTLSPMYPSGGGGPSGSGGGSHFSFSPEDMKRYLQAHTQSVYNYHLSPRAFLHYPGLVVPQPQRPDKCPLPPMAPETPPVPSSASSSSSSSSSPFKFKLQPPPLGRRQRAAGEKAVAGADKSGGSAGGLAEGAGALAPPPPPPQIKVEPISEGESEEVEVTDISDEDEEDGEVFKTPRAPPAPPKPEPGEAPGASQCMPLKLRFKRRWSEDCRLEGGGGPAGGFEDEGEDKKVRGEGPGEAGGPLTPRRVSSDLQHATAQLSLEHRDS
The essentials: as §1

The next experiment deals with SPI1 (Homo sapiens, UniProt P17947 1-270). The essentials:
as §1

For the next experiment, the target named is SPIB (Homo sapiens, UniProt Q01892 1-262). The method, boiled down: as §1
In the next experiment the target is T10, ETV7 (Homo sapiens, UniProt Q9Y603 1-341).
T10 sequence: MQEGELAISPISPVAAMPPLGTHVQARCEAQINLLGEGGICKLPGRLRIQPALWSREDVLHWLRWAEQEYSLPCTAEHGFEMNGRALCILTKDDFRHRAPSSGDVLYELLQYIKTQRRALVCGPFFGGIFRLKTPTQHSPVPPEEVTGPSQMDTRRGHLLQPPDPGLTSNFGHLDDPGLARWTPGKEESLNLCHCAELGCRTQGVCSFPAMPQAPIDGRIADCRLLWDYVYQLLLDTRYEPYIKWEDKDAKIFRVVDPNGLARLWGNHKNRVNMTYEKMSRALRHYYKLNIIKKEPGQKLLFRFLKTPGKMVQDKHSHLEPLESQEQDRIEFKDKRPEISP
The method, boiled down:
as §1

The target of another experiment is T11, ETV2 (Homo sapiens, UniProt O00321 1-342).
T11 sequence: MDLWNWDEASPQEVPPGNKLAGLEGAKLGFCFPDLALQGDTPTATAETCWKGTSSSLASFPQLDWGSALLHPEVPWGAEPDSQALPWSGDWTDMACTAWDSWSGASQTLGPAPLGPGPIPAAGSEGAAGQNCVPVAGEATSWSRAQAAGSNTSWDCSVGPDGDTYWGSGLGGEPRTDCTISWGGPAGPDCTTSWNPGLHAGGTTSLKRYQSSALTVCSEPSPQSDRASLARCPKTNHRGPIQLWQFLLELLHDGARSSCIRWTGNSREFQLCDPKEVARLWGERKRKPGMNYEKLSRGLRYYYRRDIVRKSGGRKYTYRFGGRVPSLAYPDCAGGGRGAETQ
The essentials: as §1

The target in another experiment is T12, SPDEF (Homo sapiens, UniProt O95238 1-335).
T12 sequence: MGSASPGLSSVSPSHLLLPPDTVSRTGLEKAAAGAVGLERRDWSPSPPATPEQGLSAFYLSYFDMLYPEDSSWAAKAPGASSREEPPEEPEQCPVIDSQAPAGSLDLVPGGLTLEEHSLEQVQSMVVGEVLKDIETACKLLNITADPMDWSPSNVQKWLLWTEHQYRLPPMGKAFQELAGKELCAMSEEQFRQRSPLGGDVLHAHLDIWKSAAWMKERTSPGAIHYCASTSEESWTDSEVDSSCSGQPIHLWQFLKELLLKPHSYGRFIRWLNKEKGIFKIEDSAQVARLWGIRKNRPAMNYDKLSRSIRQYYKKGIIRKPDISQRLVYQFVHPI
The method, boiled down:
as §1

Another experiment deals with ETV1 (Homo sapiens, UniProt P50549 1-477). The method, boiled down:
as §1

ELF1, sequence (P32519 whole entry): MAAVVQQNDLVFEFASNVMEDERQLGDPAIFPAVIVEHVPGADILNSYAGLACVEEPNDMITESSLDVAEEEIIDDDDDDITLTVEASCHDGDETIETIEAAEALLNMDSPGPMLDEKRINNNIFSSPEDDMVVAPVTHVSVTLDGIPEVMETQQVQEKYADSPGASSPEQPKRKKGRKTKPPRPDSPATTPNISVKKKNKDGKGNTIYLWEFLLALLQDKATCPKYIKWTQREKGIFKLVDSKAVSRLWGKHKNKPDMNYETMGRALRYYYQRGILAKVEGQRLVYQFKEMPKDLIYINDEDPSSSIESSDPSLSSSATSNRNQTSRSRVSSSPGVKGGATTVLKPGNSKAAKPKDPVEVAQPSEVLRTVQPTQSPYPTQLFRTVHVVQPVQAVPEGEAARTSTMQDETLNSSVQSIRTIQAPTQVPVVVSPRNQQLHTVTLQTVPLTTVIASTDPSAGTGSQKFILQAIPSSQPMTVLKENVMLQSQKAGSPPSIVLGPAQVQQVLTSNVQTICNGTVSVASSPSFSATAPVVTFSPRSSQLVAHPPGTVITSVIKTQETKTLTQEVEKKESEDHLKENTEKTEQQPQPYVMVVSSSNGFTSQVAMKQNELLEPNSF
ETV6, sequence (P41212 whole entry): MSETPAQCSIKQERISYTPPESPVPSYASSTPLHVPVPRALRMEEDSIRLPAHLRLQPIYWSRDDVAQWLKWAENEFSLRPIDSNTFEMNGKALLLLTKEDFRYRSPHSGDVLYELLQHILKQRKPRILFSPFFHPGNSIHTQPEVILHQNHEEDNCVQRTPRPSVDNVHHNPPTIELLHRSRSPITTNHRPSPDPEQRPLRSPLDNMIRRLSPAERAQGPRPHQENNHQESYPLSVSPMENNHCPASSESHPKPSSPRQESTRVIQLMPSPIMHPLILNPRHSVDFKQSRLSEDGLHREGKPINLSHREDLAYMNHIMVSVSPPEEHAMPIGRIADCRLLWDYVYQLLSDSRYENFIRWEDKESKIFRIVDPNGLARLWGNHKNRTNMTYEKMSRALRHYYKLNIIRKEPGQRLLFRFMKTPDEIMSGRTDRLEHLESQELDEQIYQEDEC
ETV1, sequence (P50549 whole entry): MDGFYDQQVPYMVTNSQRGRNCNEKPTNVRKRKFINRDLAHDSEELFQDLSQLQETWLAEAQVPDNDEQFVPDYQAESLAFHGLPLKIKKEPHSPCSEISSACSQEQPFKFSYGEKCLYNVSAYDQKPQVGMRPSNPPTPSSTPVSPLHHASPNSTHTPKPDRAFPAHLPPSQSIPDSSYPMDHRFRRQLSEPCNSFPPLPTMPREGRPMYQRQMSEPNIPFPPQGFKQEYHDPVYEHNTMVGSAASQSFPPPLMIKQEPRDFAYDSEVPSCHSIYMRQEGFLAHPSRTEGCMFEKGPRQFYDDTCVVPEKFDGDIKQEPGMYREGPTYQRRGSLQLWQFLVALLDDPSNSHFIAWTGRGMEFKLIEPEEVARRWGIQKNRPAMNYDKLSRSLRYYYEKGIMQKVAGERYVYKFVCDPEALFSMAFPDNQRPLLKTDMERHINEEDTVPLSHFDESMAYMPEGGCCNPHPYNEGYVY
SPIB, sequence (Q01892 whole entry): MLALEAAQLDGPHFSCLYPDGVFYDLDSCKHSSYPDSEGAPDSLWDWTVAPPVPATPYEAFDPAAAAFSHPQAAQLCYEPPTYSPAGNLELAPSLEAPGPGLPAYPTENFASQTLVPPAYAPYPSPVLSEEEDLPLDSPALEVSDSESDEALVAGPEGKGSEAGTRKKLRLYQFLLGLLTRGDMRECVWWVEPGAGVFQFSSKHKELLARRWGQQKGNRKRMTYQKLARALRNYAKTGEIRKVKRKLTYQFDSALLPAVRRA

Take GGTTAC: the binding signal was 1.05 fold enrichment (6-mer frequency, TF over GST control) with ELK1; 1.01 fold enrichment (6-mer frequency, TF over GST control) with ELF1; 1.04 fold enrichment (6-mer frequency, TF over GST control) in the experiment with ELK3; 1 fold enrichment (6-mer frequency, TF over GST control) with FEV; 1.05 fold enrichment (6-mer frequency, TF over GST control) with SPIC; 1.07 fold enrichment (6-mer frequency, TF over GST control) with ELF3. For the same sequence, the binding signal was 1.01 fold enrichment (6-mer frequency, TF over GST control) with ETV3L; 1.01 fold enrichment (6-mer frequency, TF over GST control) with ETV3; 1.02 fold enrichment (6-mer frequency, TF over GST control) with ETV6.
AGTTTG: the binding signal with SPIC is 1.06 fold enrichment (6-mer frequency, TF over GST control); with ELK4, 1.03 fold enrichment (6-mer frequency, TF over GST control); in the experiment with ERF, 1.01 fold enrichment (6-mer frequency, TF over GST control).
For the sequence GTGGTT, the binding signal with SPI1 is 1.02 fold enrichment (6-mer frequency, TF over GST control); with ELK3, 1.01 fold enrichment (6-mer frequency, TF over GST control); with SPIC it was 1.01 fold enrichment (6-mer frequency, TF over GST control); with ELF3, 1.1 fold enrichment (6-mer frequency, TF over GST control).
In the case of GTACAG, the binding signal was 1.01 fold enrichment (6-mer frequency, TF over GST control) with SPIB; 1.02 fold enrichment (6-mer frequency, TF over GST control) with SPIC; 1.02 fold enrichment (6-mer frequency, TF over GST control) with ERF; 1.06 fold enrichment (6-mer frequency, TF over GST control) with ETV7.
As to CGACAG, the binding signal was 1.01 fold enrichment (6-mer frequency, TF over GST control) with SPIC; 1.03 fold enrichment (6-mer frequency, TF over GST control) with ELK4; 1.07 fold enrichment (6-mer frequency, TF over GST control) in the experiment with ETV2; 1.07 fold enrichment (6-mer frequency, TF over GST control) in the experiment with ERF; 1.01 fold enrichment (6-mer frequency, TF over GST control) with SPDEF; 1.08 fold enrichment (6-mer frequency, TF over GST control) with ETV7.
CACGGC: the binding signal in the experiment with ELF1 was 1.04 fold enrichment (6-mer frequency, TF over GST control); with SPI1, 1.01 fold enrichment (6-mer frequency, TF over GST control); with SPIC, 1.03 fold enrichment (6-mer frequency, TF over GST control); with ETV1 it was 1 fold enrichment (6-mer frequency, TF over GST control); with ETV3L, 1.07 fold enrichment (6-mer frequency, TF over GST control); in the experiment with SPDEF, 1.03 fold enrichment (6-mer frequency, TF over GST control). Moreover, in the experiment with ETV6, the binding signal is 1.05 fold enrichment (6-mer frequency, TF over GST control).
